Bioassay records (PubChem)
Hits are enriched below; roughly 5.9% of the tested compounds scored in any of these assays.
ATXN2 expr inh: ATXN2 expression inhibition | HEK-293 ATXN2-luciferase reporter, luminescence, 24 h | Potency, µM (titrated, usually from 57 µM), without a hit: top-dose activity change, negative = inhibition, usual class: inhibitors | 0.72% of 360,000 active | AID 1745845; note: % is set by controls: 0 for no effect and ±100 for the full control effect; nearly all actives have a fitted effect of over 55% in size
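qHTS (up to 57 uM final) was run with 24 h compound exposure of reporter cells at 37 °C. Each well was multiplexed: SteadyGlo luminescence measured ATXN2-luciferase expression after a fluorogenic Gly-Phe-AFC viability readout (25 uM final).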
S2 tox: cell viability loss in ATXN counter-screen; S2 cells (HEK-293 line with an ATXN2-luciferase reporter) viability, CellTiter-Fluor protease fluorescence, 24 h; Potency, µM (top dose mostly 56.7 µM), most hits filed as cytotoxic; 0.49% of 400,000 active; note: nearly all actives have a fitted effect of over 40% in size
KB-3-1 cytotox: KB-3-1 parental cell cytotoxicity; KB-3-1 viability, CellTiter-Glo ATP luminescence, 72 h; Potency, µM (highest dose often 46.1 µM), usual class: cytotoxic; 1.4% of 400,000 active; AID 1347075; note: % is set by controls: 0 for no effect and ±100 for the full control effect; nearly all actives have a fitted effect of over 60% in size
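Cytotoxicity measured as CellTiter-Glo luminescence after 72 h at 37 C. Compound titrations were pinned onto drug-naive KB-3-1 parental adenocarcinoma cells grown in DMEM with 10% FBS, and normalized data fitted to concentration-response curves.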
KB-V1 cytotox: kills drug-selected multidrug resistant KB-V1 cells; AID 1347076; 3.4% of 400,000 active; KB-V1 MDR cells viability, CellTiter-Glo, 72 h; Potency, µM (titrated, usually from 46.1 µM), hits mostly cytotoxic; note: % is set by controls: 0 for no effect and ±100 for the full control effect; nearly all actives have a fitted effect of over 60% in size
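Potencies derive from concentration-effect curves fitted to normalized luminescence (CellTiter-Glo) of KB-V1 cells treated for 72 h at 37 degrees C in phenol-red-free DMEM containing 10% FBS.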
TGFb SMAD3 inh: blocks TGF-b signaling. 1.2% of 410,000 active. HepG2 CAGA-GFP TGF-b/SMAD3 reporter, GFP fluorescence, 18 h; TGF-beta stimulated, 500 pg/mL final. Potency, µM (highest dose often 46.1 µM), for the others: at the highest dose activity, negative = inhibition, usual class: inhibitors. AID 588855; note: % is set by controls: 0 for no effect and ±100 for the full control effect; nearly all actives have a fitted effect of over 65% in size
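HEPG2 CAGA-GFP cells (1000/well, DMEM with 1% FBS) were pre-incubated 2 h at 37 degrees C, given compound by pin tool, then stimulated with TGF-beta at 500 pg/mL final for 18 h before per-cell GFP fluorescence imaging.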
HepG2 viability: HepG2 cytotoxicity, counter-screen for TGF-b inhibitors | HepG2 CAGA-GFP viability, ATP luminescence, 18 h | Potency, µM (titrated, usually from 46.1 µM), for the others: top-dose activity change, negative = cytotoxicity, usual class: cytotoxic | 0.76% of 410,000 active | AID 588856
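CellTiter-Glo luminescence gave cytotoxicity after 18 hours at 37 degrees C. The cells were HepG2 CAGA-GFP in 1% FBS DMEM, stimulated with 500 pg/mL TGF-beta after compound addition. %Activity was normalised to no-cell wells (complete cell-killing) and DMSO (no toxicity), and curves were fitted and classified.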
Active calls of the source: *; i = inactive; u = inconclusive; x = no result given; [ ] = another dose, or the depositor's remark. Calls come from the whole dose curve; as a rule, active = well fitted curve in the direction sought with a large enough effect; inconclusive = small, poorly fitted or top-dose-only effect, or another doubt; inactive = no such curve, though single readings can be large; an effect the other way counts as inactive or inconclusive. Potency is the fitted concentration of half-maximal effect.

SMILES	ATXN2 expr inh	S2 tox	KB-3-1 cytotox	KB-V1 cytotox	TGFb SMAD3 inh	HepG2 viability
CC1Oc2ccccc2N(CC(=O)N2CCc3ccccc32)C1=O (stereo not given)	-2.0%	i	i	14.6µM*	-23.1%	-0.9%
S=C(NCc1ccco1)Nc1ccc(Cl)cc1Cl	23.6%	i	u	18.4µM*	-31.2%	-29.1%
Cc1[nH]c2ccccc2c1C(=O)CCl	x	11.2µM*	i	u	u	-5.4%
c1ccc(-n2c(SCC3CCCCO3)nnc2-c2cccs2)cc1 (stereo not given)	-4.5%	i	i	u	-10.2%	-29.3%
CC(=O)NCCC(=O)Nc1nc(-c2cccs2)c(-c2cccs2)s1	1.1%	i	i	i	8.3%	-3.5%
CC(=O)c1ccc(NC2=C(N3CCOCC3)C(=O)c3ccccc3C2=O)cc1	u	u	i	25.9µM*	u	-81.8%
CCOC(=O)c1cccc(NC(=O)c2cc3c(=O)n(Cc4cccnc4)ccc3nc2C)c1	-6.9%	i	i	i	-25.2%	-3.9%
O=c1c2cnn(-c3ccccc3)c2nc(-c2cccs2)n1-c1cccc(Cl)c1	-17.9%	u	u	10.3µM*	u	-2.1%
O=S1(=O)CC(N2CCC(Cc3ccccc3)CC2)CN1C1CCCCC1 (stereo not given)	12.0%	i	i	u	-18.2%	-13.7%
Cc1cc(C)cc(Nc2nc(-c3ccc(S(=O)(=O)N4CCCC4)cc3)cs2)c1	u	i	4.61µM*	u	-28.1%	-9.4%
CCOc1cc(/C=N/N=C(\N)c2nonc2N)cc(Br)c1OCc1cccc2ccccc12	u	u	u	u	u	11.2µM*
COc1ccccc1C1c2ccc3ccccc3c2Oc2ncn(CCN(C)C)c(=N)c21 (stereo not given)	25.1µM*	22.4µM*	u	u	u	15.8µM*
Cc1cc(C)c2c(C)c(C(=O)Nc3c(C)n(C)n(-c4ccccc4)c3=O)oc2c1	u	u	i	8.2µM*	-3.2%	-10.8%
CCOc1ccc(-n2c(SCC(=O)Nc3ccc(F)cc3)nc3c([nH]c4ccccc43)c2=O)cc1	1.3%	i	i	u	-2.3%	-2.8%
CC(C)(C)C1CCN2CCCC(c3ccc([N+](=O)[O-])cc3)(C1)C21OCCO1 (stereo not given)	-12.8%	i	u	u	x	x
COc1cc2c(NC3CCN(C(C)C)CC3)nc(N3CCCN(C)CC3)nc2cc1OCCOCCN1CCCC1	x	x	11.6µM*	i	u	-2.5%
CC(C)N(C(=O)Cn1c(-c2ccccc2Cl)nc2ccccc21)c1ccccc1	3.5%	i	i	10.3µM*	-20.0%	1.8%
CCS(=O)(=O)c1ncc(Cl)c(C(=O)Nc2ccccc2)n1	11.2µM*	14.1µM*	u	i	10µM*	17.8µM*
CSc1ccc(CNC(=O)C2CCCN(S(=O)(=O)N(C)c3ccc(F)cc3)C2)cc1 (stereo not given)	x	x	16.4µM*	i	4.47µM*	-22.4%
Cc1c(C(=O)NCCN(C)C)sc2nc3n(c(=O)c12)CCC3	x	x	i	i	-29.6%	-12.6%
COC(=O)c1ccc2nc(NC(=O)CCS(=O)(=O)c3ccccc3)sc2c1	16.3%	i	i	i	u	2.2%
Cc1ccc(-c2cc(C(=O)Oc3ccccc3)c3cc(C)ccc3n2)cc1	1.0%	i	i	u	-17.8%	4.8%
Nc1ccc(/C=C/c2ccc(N)cc2S(=O)(=O)O)c(S(=O)(=O)O)c1	8.1%[0.709 µM]	i[0.575 µM]	x	x	x	x
COc1ccc(NC(=O)CCS(=O)(=O)c2nc(-c3cccs3)cc(C(F)(F)F)n2)cc1OC	x	x	x	x	15.8µM*	-106.4%
COC(=O)Cn1c(=O)c(C(=O)CCl)c(N)n(Cc2ccccc2)c1=O	x	i	13µM*	u	-5.1%	-36.0%
SMILES	ATXN2 expr inh	S2 tox	KB-3-1 cytotox	KB-V1 cytotox	TGFb SMAD3 inh	HepG2 viability
CN(C)S(=O)(=O)N1CCC(n2cnc3cccnc32)CC1	3.8%	i	i	i	9.3%	11.1%
CCC(CC)COC(=O)C(C#N)c1nc2ccccc2nc1N1CCN(CC)CC1 (stereo not given)	u	28.2µM*	u	u	u	-111.7%
COc1ccc(C(=O)N(Cc2ccco2)Cc2cccs2)c(OC)c1	x	x	i	i	-2.0%	4.1%
Cc1ccc(S(=O)(=O)N(C)c2ccc(C(=O)N3CCN(Cc4ccc5c(c4)OCO5)CC3)cc2)cc1	u	i	11.6µM*	1.64µM*	u	-4.8%
C(#Cc1ccccc1)C[N+]1(CC#Cc2ccccc2)CCCCC1	-17.8%[11.3 µM]	u	18.4µM*	i	-12.3%	-0.4%
CC(/C=N/NC(=O)c1cc(C(C)(C)C)[nH]n1)=C\c1ccccc1	8.7%	i	u	u	34.1%	-22.1%
COc1ccc(-c2c(C)nn3c(C(F)(F)F)cc(-c4ccccc4)nc23)cc1	9.7%	i	i	i	5.0%	5.3%
Cc1cc(=O)n(CC(=O)NC(C)c2ccccc2)c2c1c(C)nn2-c1cccc(F)c1 (stereo not given)	7.0%	i	i	i	-11.2%	-6.1%
Cc1cccc(OCC(=O)N2CCN(c3nnc(-c4ccccc4)c4ccccc34)CC2)c1	x	i	i	u	u	-24.8%
Cc1ccc(-c2csc3nc(SCC(N)=O)n(Cc4ccccc4)c(=O)c23)cc1	-1.3%	i	i	20.6µM*	u	-6.3%
COc1cc(NS(=O)(=O)c2ccc3[nH]c4c(c3c2)CCCCCC4)cc(OC)c1	u	u	i	u	12.6µM*	-103.4%
CNCc1ccccc1Sc1ccc(O)c(O)c1	-28.9%	i	i	23.1µM*	u	-25.1%
Cc1ccc(-c2nc(CS(=O)CC(=O)NCCN3CCCCCC3)c(C)o2)cc1 (stereo not given)	x	x	i	i	12.6µM*	-64.9%
CC(Sc1nc(=O)cc(N)n1CCc1ccccc1)C(=O)Nc1ccc(Cl)cc1 (stereo not given)	7.3%	u	i	i	-6.1%	-16.5%
CCOC(=O)CCCCCC(=O)Nc1ccc2c(c1)CC(=O)N([C@H](C)CO)C[C@@H](C)[C@H](CN(C)Cc1ccc3c(c1)OCO3)O2	2.6%	i	i	i	-9.4%	-3.3%
CCCCn1c(/C=N/Nc2nc3ccccc3[nH]2)nc2ccccc21	u	u	u	i	11.2µM*	-42.0%
CCOC(=O)c1c(NC(=O)c2ccc(N3C(=O)C4C5C=CC(C5)C4C3=O)cc2)sc2c1CCCC2 (stereo not given)	-1.2%	i	i	16.4µM*	7.3%	1.5%
CCOC(=O)/C=c1/s/c(=C/c2ccc3cc(OC)ccc3c2)c(=O)n1CC(=O)NCC1CCCO1 (stereo not given)	2.5%	i	u	i	5.9%	14.8%
